According to PubChem BioAssay:
For some of these results: Measured potencies and affinities stand elsewhere. Activity calls are given as the source filed them. Unless noted, how the calls were made is not given here.

Columns and labels:
[1] = antimalarial activity against Dd2 strain (AID 2302;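 active means growth inhibition above 50% at the single 2 µM test dose, taken to imply half-maximal potency below 2 µM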;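 further: 0% = DMSO untreated growth and 100% = chloroquine plus artemisinin killed control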); conditions: P. falciparum Dd2 in RBCs, LDH growth readout, 72 h; at 2 µM; hits give high values
[2] = HepG2 cytotoxicity, primary screen, cytotoxicity control for P. falciparum antimalarial project, cell-based, ATP luminescence (AID 2303;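 active means inhibition above 50%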;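 further: 0% = DMSO wells and 100% = digitonin-killed cells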); conditions: HepG2 viability, 24-48 h, at 10 µM, hits give high values
[3] = molecular target: L-lactate dehydrogenase (Plasmodium falciparum (isolate CDC / Honduras)) (UniProt Q27743); assay: PfLDH activity inhibition – cell lysate, 3D7 strain, counter-screen for P. falciparum growth inhibition project (AID 2304);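 further: 0% = vehicle and 100% = reference inhibitor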; conditions: P. falciparum 3D7 crude extract, LDH APAD/NBT absorbance; at 2 µM; hits give high values
[4] = inhibition of 3D7 malaria parasite growth – strain 3D7 (AID 2306);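 further: 0% = DMSO wells and 100% = chloroquine plus artemisinin control wells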; conditions: P. falciparum 3D7 erythrocytic growth, LDH absorbance, 72 h; at 2 µM; hits give high values
[5] = molecular target: Calcium-dependent protein kinase 1 (Plasmodium falciparum (isolate 3D7)) (UniProt P62344); assay: PfCDPK1 kinase inhibitors, biochemical, TCAMS library (AID 1159585; cut-off not given, nearly all actives have IC50 up to about 0.98 µM;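 further: inhibitors leave more ATP so luminescence rises with inhibition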); conditions: recombinant PfCDPK1, Kinase-Glo ATP depletion luminescence
[6] = molecular target: Plasmodium falciparum protein kinase 6 (PK6, PF3D7_1337100) (UniProt Q8IDW1); assay: PfPK6 kinase inhibitors, biochemical, TCAMS library (AID 1159586); conditions: recombinant PfPK6, Kinase-Glo ATP depletion luminescence
[7] = molecular target: Protein kinase 7 (PK7), Plasmodium falciparum 3D7 (PF3D7_0213400) (UniProt Q7YTF7); assay: inhibition of Plasmodium PK7 catalytic activity – biochemical, TCAMS antimalarial set, Kinase-Glo luminescence (AID 1159587); conditions: recombinant PfPK7, Kinase-Glo ATP depletion luminescence
[8] = molecular target: Calcium-dependent protein kinase 4 (Plasmodium falciparum (isolate 3D7)) (UniProt Q8IBS5); assay: PfCDPK4 kinase inhibitors, biochemical, TCAMS library (AID 1159588; cut-off not given, nearly all actives have IC50 up to about 0.91 µM); conditions: recombinant PfCDPK4, Kinase-Glo ATP depletion luminescence
Calcium-dependent protein kinase 4 (Plasmodium falciparum (isolate 3D7)), sequence (Q8IBS5 whole entry, looked up): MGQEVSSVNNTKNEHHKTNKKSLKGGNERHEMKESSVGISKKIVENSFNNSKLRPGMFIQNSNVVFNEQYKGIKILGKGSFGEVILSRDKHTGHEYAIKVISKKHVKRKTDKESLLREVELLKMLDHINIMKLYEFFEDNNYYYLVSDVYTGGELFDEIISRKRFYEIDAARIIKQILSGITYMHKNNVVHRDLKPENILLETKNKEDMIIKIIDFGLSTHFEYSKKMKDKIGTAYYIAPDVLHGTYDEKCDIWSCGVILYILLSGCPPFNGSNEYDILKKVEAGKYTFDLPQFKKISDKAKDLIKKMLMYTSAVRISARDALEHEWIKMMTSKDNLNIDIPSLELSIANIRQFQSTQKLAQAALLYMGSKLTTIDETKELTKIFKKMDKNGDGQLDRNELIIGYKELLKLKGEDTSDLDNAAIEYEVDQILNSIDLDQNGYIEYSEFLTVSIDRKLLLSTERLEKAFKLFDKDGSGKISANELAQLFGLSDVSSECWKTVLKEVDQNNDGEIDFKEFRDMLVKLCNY

Plasmodium falciparum protein kinase 6 (PK6, PF3D7_1337100), sequence (Q8IDW1 1-305): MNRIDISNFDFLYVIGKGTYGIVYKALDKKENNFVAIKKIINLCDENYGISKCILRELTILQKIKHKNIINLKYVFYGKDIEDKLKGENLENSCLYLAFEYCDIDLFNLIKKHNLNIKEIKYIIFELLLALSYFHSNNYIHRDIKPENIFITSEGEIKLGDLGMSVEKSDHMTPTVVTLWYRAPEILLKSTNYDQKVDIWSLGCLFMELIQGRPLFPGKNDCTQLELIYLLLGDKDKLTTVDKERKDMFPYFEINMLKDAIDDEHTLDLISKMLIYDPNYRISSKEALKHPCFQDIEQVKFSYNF
Protein kinase 7 (PK7), Plasmodium falciparum 3D7 (PF3D7_0213400), sequence (Q7YTF7 1-343): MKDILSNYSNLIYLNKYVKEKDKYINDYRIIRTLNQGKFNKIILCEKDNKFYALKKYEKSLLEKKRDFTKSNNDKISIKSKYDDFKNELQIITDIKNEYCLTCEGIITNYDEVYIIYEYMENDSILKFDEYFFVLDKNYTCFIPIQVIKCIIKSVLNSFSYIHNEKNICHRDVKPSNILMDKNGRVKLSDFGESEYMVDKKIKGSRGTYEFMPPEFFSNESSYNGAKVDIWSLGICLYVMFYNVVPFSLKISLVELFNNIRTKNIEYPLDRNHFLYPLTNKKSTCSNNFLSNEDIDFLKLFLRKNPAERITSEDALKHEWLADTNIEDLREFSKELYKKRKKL
L-lactate dehydrogenase (Plasmodium falciparum (isolate CDC / Honduras)), sequence (Q27743 whole entry, looked up): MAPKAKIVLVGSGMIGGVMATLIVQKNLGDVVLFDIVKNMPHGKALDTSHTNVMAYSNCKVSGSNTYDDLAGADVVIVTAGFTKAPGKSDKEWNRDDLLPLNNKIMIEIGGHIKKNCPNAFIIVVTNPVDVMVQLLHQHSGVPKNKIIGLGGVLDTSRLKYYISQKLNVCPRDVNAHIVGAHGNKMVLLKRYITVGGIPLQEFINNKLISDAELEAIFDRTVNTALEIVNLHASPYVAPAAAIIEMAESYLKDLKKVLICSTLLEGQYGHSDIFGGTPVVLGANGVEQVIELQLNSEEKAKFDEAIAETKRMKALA
Calcium-dependent protein kinase 1 (Plasmodium falciparum (isolate 3D7)), sequence (P62344 whole entry, looked up): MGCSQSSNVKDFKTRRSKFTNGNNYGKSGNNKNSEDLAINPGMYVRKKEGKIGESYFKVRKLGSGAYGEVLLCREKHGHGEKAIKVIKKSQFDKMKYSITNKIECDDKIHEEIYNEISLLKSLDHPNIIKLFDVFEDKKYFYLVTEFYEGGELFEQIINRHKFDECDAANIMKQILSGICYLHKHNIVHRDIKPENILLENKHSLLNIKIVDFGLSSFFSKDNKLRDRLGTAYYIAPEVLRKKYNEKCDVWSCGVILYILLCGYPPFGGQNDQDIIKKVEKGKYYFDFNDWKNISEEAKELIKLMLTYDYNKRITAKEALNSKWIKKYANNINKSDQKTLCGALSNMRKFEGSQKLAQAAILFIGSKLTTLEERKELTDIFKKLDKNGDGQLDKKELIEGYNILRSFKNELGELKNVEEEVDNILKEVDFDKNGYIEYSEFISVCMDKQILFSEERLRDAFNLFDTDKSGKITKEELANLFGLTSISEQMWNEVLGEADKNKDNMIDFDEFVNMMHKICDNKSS

Cc1ccc(CNC(=O)[C@H](Cc2ccccc2)Nc2cc(C)nc(NCC3CCCCC3)n2)cc1
active: growth inhibition [1] 89% | growth inhibition [4] 101%
inactive: inhibition [2] -10% | inhibition [3] 0% | outcome [5] | outcome [6] | outcome [7] | outcome [8]

Cc1cc(NC(=O)Nc2cccc(C#N)c2)c2ccccc2n1
inactive: inhibition [2] 17% | inhibition [3] -1% | outcome [5] | outcome [6] | outcome [7] | outcome [8]
active: growth inhibition [1] 82% | growth inhibition [4] 100%

Cc1cc(-c2ccc(NC(=O)N3CCc4cc(Br)c(N5CCN(C)CC5)cc43)cc2)ccc1C#N
active: growth inhibition [1] 56% | inhibition [2] 100% | growth inhibition [4] 99%
inactive: inhibition [3] 0% | outcome [5] | outcome [6] | outcome [7] | outcome [8]

Cc1[nH]c2c(C)cccc2c1C1CCN(CCC2CCN(C(=O)/C=C/c3ccc(Cl)c(Cl)c3)CC2)CC1
active: growth inhibition [1] 79% | inhibition [2] 67% | growth inhibition [4] 100%
inactive: inhibition [3] -1% | outcome [5] | outcome [6] | outcome [7] | outcome [8]

COc1ccc2c(NN=Cc3ccccc3Cl)ccnc2c1
active: growth inhibition [4] 99%
inactive: growth inhibition [1] 46% | inhibition [2] 10% | inhibition [3] -6% | outcome [5] | outcome [6] | outcome [7] | outcome [8]

COc1ccc2nccc([C@@H](O)CN3CCC(NC(=O)c4ccc5nc(-n6cccc6)sc5c4)CC3)c2c1
active: growth inhibition [4] 90%
inactive: growth inhibition [1] 40% | inhibition [2] 26% | inhibition [3] -2% | outcome [5] | outcome [6] | outcome [7] | outcome [8]

O=C(Nc1ccc2c(c1)CCC2)c1cccc(N2CCN(c3ccncc3)CC2)c1
inactive: growth inhibition [1] 22% | inhibition [2] 35% | inhibition [3] -2% | outcome [5] | outcome [6] | outcome [7] | outcome [8]
active: growth inhibition [4] 92%

NCC1CCCN1Cc1cccc(-c2cccc(-c3nc4ccc(F)cc4[nH]3)c2)c1 (stereo not drawn)
inactive: inhibition [2] 10% | inhibition [3] 5% | outcome [5] | outcome [6] | outcome [7] | outcome [8]
active: growth inhibition [1] 65% | growth inhibition [4] 101%

Cc1ccc(CN2CCCN(Cc3ccc(C(=O)Nc4ccc(Cl)cc4)cc3)CC2)s1
active: inhibition [2] 53% | growth inhibition [4] 85%
inactive: growth inhibition [1] 5% | inhibition [3] 3% | outcome [5] | outcome [6] | outcome [7] | outcome [8]

CCCNCc1ccc(-c2ccc(CN(C(=O)c3nn(-c4ccccc4)nc3C)C(C)CN(C)C)cc2)nc1 (stereo not drawn)
inactive: inhibition [2] 27% | inhibition [3] -8% | outcome [5] | outcome [6] | outcome [7] | outcome [8]
active: growth inhibition [1] 95% | growth inhibition [4] 95%

Nc1c2c(nc3ccc(C(=O)Nc4ccccc4)cc13)CCCC2
inactive: inhibition [2] 20% | inhibition [3] -3% | outcome [5] | outcome [6] | outcome [7] | outcome [8]
active: growth inhibition [1] 78% | growth inhibition [4] 100%

Cc1nc2nc(N)nc(N)c2c(C)c1Cc1cccc(F)c1
inactive: growth inhibition [1] 1% | inhibition [3] -5% | outcome [5] | outcome [6] | outcome [7] | outcome [8]
active: inhibition [2] 65% | growth inhibition [4] 96%

COc1ccc2nccc([C@@H](O)CN3CCC(NCc4ccc5cccc(O)c5n4)CC3)c2c1
inactive: growth inhibition [1] 40% | inhibition [2] 10% | inhibition [3] 1% | outcome [5] | outcome [6] | outcome [7] | outcome [8]
active: growth inhibition [4] 93%

COc1ccc2c(NN=Cc3ccncc3)cc(C)nc2c1
inactive: inhibition [2] -4% | inhibition [3] -4% | outcome [5] | outcome [6] | outcome [7] | outcome [8]
active: growth inhibition [1] 95% | growth inhibition [4] 99%

CC1(CCc2ccccc2)N=C(Nc2ccc(Cl)cc2)N=C(N)C1c1ccc(Cl)c(Cl)c1 (stereo not drawn)
active: growth inhibition [1] 98% | inhibition [2] 81% | growth inhibition [4] 102%
inactive: inhibition [3] -6% | outcome [5] | outcome [6] | outcome [7] | outcome [8]

CC(=O)Nc1ncc(C(=O)Nc2cccc(-c3ccc(-c4nc5ccc(C(F)(F)F)cc5[nH]4)cc3)c2)s1
active: growth inhibition [1] 94% | inhibition [2] 83% | growth inhibition [4] 101%
inactive: inhibition [3] -4% | outcome [5] | outcome [6] | outcome [7] | outcome [8]

COc1ccccc1/C=C/C(=O)N(C)C1CCN(CCCCCNC(=O)/C=C/c2ccc(Cl)c(Cl)c2)CC1
inactive: inhibition [3] -3% | outcome [5] | outcome [6] | outcome [7] | outcome [8]
active: growth inhibition [1] 63% | inhibition [2] 71% | growth inhibition [4] 83%

CN(CCc1ccccn1)c1cccc2c1nc(-c1cccnc1)n2CCNCc1ccccc1
inactive: inhibition [2] 12% | inhibition [3] 2% | outcome [5] | outcome [6] | outcome [7] | outcome [8]
active: growth inhibition [1] 97% | growth inhibition [4] 90%

c1cncc(CN2CCCN(c3ccc4c(c3)CCN(Cc3ccc(-c5ncc[nH]5)cc3)CC4)CC2)c1
inactive: growth inhibition [1] 33% | inhibition [2] 7% | inhibition [3] 2% | outcome [5] | outcome [6] | outcome [7] | outcome [8]
active: growth inhibition [4] 99%

S=C(NCCCCCN1CCC(c2c[nH]c3ccccc23)CC1)Nc1cccc(I)c1
inactive: growth inhibition [1] 14% | inhibition [3] -3% | outcome [5] | outcome [6] | outcome [7] | outcome [8]
active: inhibition [2] 69% | growth inhibition [4] 99%

O=C(COc1ccccc1)NC1CCN(c2ccnc3cc(Cl)ccc23)C1 (stereo not drawn)
active: growth inhibition [4] 101%
inactive: growth inhibition [1] 35% | inhibition [2] 22% | inhibition [3] -5% | outcome [5] | outcome [6] | outcome [7] | outcome [8]

CC(C)Sc1nc2c(c(=O)n1CCc1ccccc1)C1(CCCCC1)Cc1ccccc1-2
active: growth inhibition [4] 92%
inactive: growth inhibition [1] 5% | inhibition [2] 8% | inhibition [3] 1% | outcome [5] | outcome [6] | outcome [7] | outcome [8]

CC1(C)N=C(N)N=C(N)N1c1cc(Cl)c(Cl)cc1Cl
active: growth inhibition [4] 95%
inactive: growth inhibition [1] -3% | inhibition [2] 11% | inhibition [3] 1% | outcome [5] | outcome [6] | outcome [7] | outcome [8]

CCc1cn2c3c(cc(C(=O)N[C@@H](Cc4cccc(F)c4)[C@H](O)CNC4CCCCC4)cc13)N(C)S(=O)(=O)CC2
inactive: inhibition [2] 5% | inhibition [3] 0% | outcome [5] | outcome [6] | outcome [7] | outcome [8]
active: growth inhibition [1] 99% | growth inhibition [4] 99%

Cc1ccc(NC(=O)Nc2ccc(Cl)cc2)cc1-c1cccc(C(=O)Nc2ccc(F)cc2)c1
inactive: inhibition [2] 8% | inhibition [3] 5% | outcome [5] | outcome [6] | outcome [7] | outcome [8]
active: growth inhibition [1] 52% | growth inhibition [4] 96%

CN1CCN(CCCN(Cc2ccc(-c3ccc(CNCCc4ccccc4)cc3)cc2)C(=O)c2cccs2)CC1
inactive: inhibition [2] 32% | inhibition [3] 3% | outcome [5] | outcome [6] | outcome [7] | outcome [8]
active: growth inhibition [1] 78% | growth inhibition [4] 98%

CCNc1cc(C(=O)N[C@@H](Cc2ccccc2)[C@H](O)CNC23CCC(CC2)CC3)cc(N2CCCCS2(=O)=O)c1
inactive: inhibition [2] 10% | inhibition [3] 4% | outcome [5] | outcome [6] | outcome [7] | outcome [8]
active: growth inhibition [1] 98% | growth inhibition [4] 99%

CC(Cc1ccc(OCC(=O)NCC2CCN(CCc3cccc(Cl)c3)CC2)cc1)NCCc1cccc(Cl)c1 (stereo not drawn)
inactive: inhibition [3] -8% | outcome [5] | outcome [6] | outcome [7] | outcome [8]
active: growth inhibition [1] 85% | inhibition [2] 100% | growth inhibition [4] 96%

O=C(/C=C/c1ccccc1O)NCCCCCN1CCC(c2c[nH]c3ccccc23)CC1
active: growth inhibition [4] 95%
inactive: growth inhibition [1] 1% | inhibition [2] 7% | inhibition [3] -5% | outcome [5] | outcome [6] | outcome [7] | outcome [8]

Cc1cc(C)c2cc(CNCCCNc3nc4ccccc4[nH]3)[nH]c2c1
active: growth inhibition [4] 102%
inactive: growth inhibition [1] -2% | inhibition [2] 32% | inhibition [3] 3% | outcome [5] | outcome [6] | outcome [7] | outcome [8]

Nc1c2ccccc2nc2ccc(-c3ccccc3)cc12
inactive: inhibition [3] 2% | outcome [5] | outcome [6] | outcome [7] | outcome [8]
active: growth inhibition [1] 99% | inhibition [2] 100% | growth inhibition [4] 101%

O=C(Nc1ccc(Cl)cc1)N[C@H]1CCN(Cc2ccc(OCCCN3CCCCC3)cc2)C1
inactive: growth inhibition [1] -1% | inhibition [2] 29% | inhibition [3] -2% | outcome [5] | outcome [6] | outcome [7] | outcome [8]
active: growth inhibition [4] 103%

CCCn1c(Sc2ccc(C#N)c([N+](=O)[O-])c2)nnc1-c1ccc(Cl)cc1
inactive: inhibition [2] 12% | inhibition [3] -3% | outcome [5] | outcome [6] | outcome [7] | outcome [8]
active: growth inhibition [1] 95% | growth inhibition [4] 96%

CC(C)(C)c1ccc(CNC(=O)c2cc(CNC3CCC(N)CC3)ccc2O)cc1 (stereo not drawn)
active: growth inhibition [4] 94%
inactive: growth inhibition [1] 1% | inhibition [2] 1% | inhibition [3] 0% | outcome [5] | outcome [6] | outcome [7] | outcome [8]

Cc1ccn2cc(-c3ccc(NC(=O)c4ccc(Br)o4)cc3)nc2c1
active: inhibition [2] 100% | growth inhibition [4] 98%
inactive: growth inhibition [1] 41% | inhibition [3] -3% | outcome [5] | outcome [6] | outcome [7] | outcome [8]

Cc1ccccc1C1CCN(c2ccc(NC(=O)c3ccc(Cl)nc3)cc2)CC1
active: growth inhibition [1] 82% | growth inhibition [4] 92%
inactive: inhibition [2] 43% | inhibition [3] -2% | outcome [5] | outcome [6] | outcome [7] | outcome [8]

c1cc(CNC2CCCC2)cc(-c2ccc(CNc3ccc4ncccc4c3)cc2)c1
inactive: growth inhibition [1] 24% | inhibition [2] 32% | inhibition [3] -9% | outcome [5] | outcome [6] | outcome [7] | outcome [8]
active: growth inhibition [4] 98%

N#CN1CC[C@@H](NS(=O)(=O)Cc2ccc(Cl)c(Cl)c2)C1
active: growth inhibition [1] 94% | growth inhibition [4] 94%
inactive: inhibition [2] 13% | inhibition [3] -3% | outcome [5] | outcome [6] | outcome [7] | outcome [8]

CCC(C)CN1CCN(c2ccc(NC(=O)c3cccs3)cc2)CC1C (stereo not drawn)
inactive: inhibition [2] -3% | inhibition [3] 1% | outcome [5] | outcome [6] | outcome [7] | outcome [8]
active: growth inhibition [1] 94% | growth inhibition [4] 94%

CN(C)c1ccc2c(c1)Sc1cc(N(C)C)ccc1N2C(=O)CCCC(=O)O
active: growth inhibition [1] 81% | growth inhibition [4] 96%
inactive: inhibition [2] -4% | inhibition [3] -6% | outcome [5] | outcome [6] | outcome [7] | outcome [8]

CNC(=O)Cc1ccc(C(=O)Nc2cccc(-c3csc(-c4nc5ccccc5[nH]4)c3)c2)cc1
active: growth inhibition [1] 69% | growth inhibition [4] 95%
inactive: inhibition [2] 36% | inhibition [3] 4% | outcome [5] | outcome [6] | outcome [7] | outcome [8]
